Laboratory results taken from PubChem BioAssay AID1159580 (chemical genetic matrix, 2015).
“And” between values parts separate entries of the source, which are not always exact repeats. Equal values may be shown once. Among all 5,500 compounds or so, about 2,000 (36%) were called active. Inconclusive results (about 18%) are left out. No stated cut-off is given here; in the data, active means normalized growth mostly below about 0.91 (no sharp cut-off); inconclusive means no clear call, values can overlap the other calls; inactive means mostly above about 0.92. Some of the results follow.

Experiment: chemical genetic growth profiling, strain panel (AID 1159580);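 further: tested at 20 µM; growth read once vehicle control cultures reached saturation at 30 °C; 1 = growth at the plate median or of vehicle wells; lower values mean less growth of the strain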
Details: S. cerevisiae deletion strains, growth OD

Measured: normalized growth

Oc1ccc(Cl)c2cccnc12
active: locus YAL021C, strain ccr4, hits give low values 0.0729 | locus YAL026C, strain drs2, hits give low values 0.0768 | locus YAL030W, strain snc1, hits give low values 0.0588 | locus YBL061C, strain skt5, hits give low values 0.0618 | locus YBR009C, strain hhf1, hits give low values 0.0586 | locus YBR021W, strain FUR4, hits give low values 0.11 | locus YBR023C, strain chs3, hits give low values 0.0665 | locus YBR171W, strain sec66, hits give low values 0.0765 | locus YBR229C, strain ROT2, hits give low values 0.0466 | locus YBR231C, strain swc5, hits give low values 0.0699 | locus YBR279W, strain paf1, hits give low values 0.0591 | locus YCL011C, strain gbp2, hits give low values 0.0563 | locus YCL016C, strain dcc1, hits give low values 0.119 | locus YCL029C, strain bik1, hits give low values 0.0654 | locus YCL069W, strain vba3, hits give low values 0.0931 | locus YCR088W, strain abp1, hits give low values 0.0863 | locus YDL005C, strain med2, hits give low values 0.14 | locus YDL035C, strain GPR1, hits give low values 0.0492 | locus YDL040C, strain nat1, hits give low values 0.169 | locus YDL074C, strain BRE1, hits give low values 0.0799 | locus YDL101C, strain DUN1, hits give low values 0.0585 | locus YDL185W, strain tfp1, hits give low values 0.0618 | locus YDL192W, strain arf1, hits give low values 0.0648 | locus YDR001C, strain nth1, hits give low values 0.113 | locus YDR069C, strain doa4, hits give low values 0.0629 | locus YDR101C, strain arx1, hits give low values 0.0618 | locus YDR137W, strain rgp1, hits give low values 0.102 | locus YDR159W, strain sac3, hits give low values 0.284 | locus YDR162C, strain NBP2, hits give low values 0.0481 | locus YDR195W, strain ref2 0.112 | locus YDR297W, strain sur2, hits give low values 0.0577 | locus YDR318W, strain mcm21, hits give low values 0.0654 | locus YDR334W, strain swr1, hits give low values 0.0718 | locus YDR335W, strain msn5, hits give low values 0.0632 | locus YDR388W, hits give low values 0.0579 | locus YDR392W, strain spt3, hits give low values 0.12 | locus YDR502C, strain sam2, hits give low values 0.0635 | locus YEL003W, strain gim4, hits give low values 0.0561 | locus YEL037C, strain rad23, hits give low values 0.0834 | locus YEL061C, strain CIN8 (second series), hits give low values 0.113 | locus YEL061C, strain CIN8, hits give low values 0.0497 | locus YER015W, strain faa2, hits give low values 0.0605 | locus YER016W, strain bim1, hits give low values 0.0613 | locus YER110C, hits give low values 0.0829 | locus YER111C, strain swi4, hits give low values 0.0714 | locus YER155C, strain BEM2 (second series), hits give low values 0.0997 | locus YER155C, strain BEM2, hits give low values 0.0681 | locus YER167W, strain BCK2, hits give low values 0.0524 | locus YFR010W, strain ubp6, hits give low values 0.0733 | locus YGL078C, strain dbp3, hits give low values 0.0711 | locus YGL086W, strain mad1, hits give low values 0.0668 | locus YGL167C, strain pmr1, hits give low values 0.0738 | locus YGL173C, strain kem1, hits give low values 0.0702 | locus YGL227W, strain vid30, hits give low values 0.128 | locus YGL240W, strain doc1, hits give low values 0.0706 | locus YGL248W, strain PDE1, hits give low values 0.0483 | locus YGL253W, strain hxk2, hits give low values 0.0835 | locus YGR078C, strain PAC10, hits give low values 0.0502 | locus YGR135W, strain pre9, hits give low values 0.066 | locus YGR252W, strain gcn5, hits give low values 0.174 | locus YHR013C, strain ard1, hits give low values 0.101 | locus YHR027C, strain rpn1, hits give low values 0.0624 | locus YHR030C, strain SLT2, hits give low values 0.0509 and 0.106 | locus YHR079C, strain IRE1 (second series), hits give low values 0.0587 | locus YHR079C, strain IRE1, hits give low values 0.127 | locus YHR094C, strain hxt1, hits give low values 0.0631 | locus YHR129C, strain ARP1, hits give low values 0.0599 | locus YHR142W, strain chs7, hits give low values 0.0877 | locus YHR200W, strain rpn10, hits give low values 0.0662 | locus YIL066C, strain RNR3, hits give low values 0.0495 | locus YIL073C, strain SPO22, hits give low values 0.111 | locus YIL125W, strain kgd1, hits give low values 0.0705 | locus YIR030C, strain dcg1, hits give low values 0.0597 | locus YJL092W, strain hpr5, hits give low values 0.0945 | locus YJL095W, strain BCK1 (second series), hits give low values 0.0605 | locus YJL095W, strain BCK1, hits give low values 0.0616 and 0.0998 | locus YJL115W, strain asf1, hits give low values 0.146 | locus YJL129C, strain trk1, hits give low values 0.0826 | locus YJL134W, strain LCB3, hits give low values 0.0525 | locus YJL154C, strain vps35, hits give low values 0.102 | locus YJL164C, strain tpk1, hits give low values 0.0587 | locus YJL166W, strain qcr8, hits give low values 0.059 | locus YJL168C, strain set2, hits give low values 0.0636 | locus YJL187C, strain SWE1 (second series), hits give low values 0.0476 | locus YJR043C, strain POL32, hits give low values 0.0636 | locus YJR066W, strain TOR1, hits give low values 0.0218 | locus YKL009W, strain mrt4, hits give low values 0.0954 | locus YKL068W, hits give low values 0.0759 | locus YKL085W, strain MDH1 (second series), hits give low values 0.0618 | locus YKL085W, strain MDH1, hits give low values 0.0618 | locus YKL160W, strain elf1, hits give low values 0.082 | locus YKR001C, strain vps1, hits give low values 0.0627 | locus YKR026C, strain gcn3, hits give low values 0.122 | locus YKR091W, strain srl3, hits give low values 0.135 | locus YLL001W, strain dnm1, hits give low values 0.0833 | locus YLL026W, hits give low values 0.0593 | locus YLL041C, strain sdh2, hits give low values 0.065 | locus YLR027C, strain aat2, hits give low values 0.0538 | locus YLR039C, strain RIC1, hits give low values 0.0942 | locus YLR058C, strain SHM2, hits give low values 0.0495 | locus YLR102C, strain apc9, hits give low values 0.0664 | locus YLR113W, strain HOG1, hits give low values 0.168 | locus YLR221C, strain rsa3, hits give low values 0.0599 | locus YLR258W, strain gsy2, hits give low values 0.0596 | locus YLR262C, strain YPT6 (second series), hits give low values 0.108 | locus YLR262C, strain YPT6, hits give low values 0.103 | locus YLR268W, strain sec22, hits give low values 0.0689 | locus YLR320W, strain mms22, hits give low values 0.0776 | locus YLR330W, strain CHS5, hits give low values 0.0512 | locus YLR342W, strain FKS1 (second series), hits give low values 0.0673 | locus YLR342W, strain FKS1, hits give low values 0.0668 | locus YLR357W, strain rsc2, hits give low values 0.203 | locus YLR370C, strain arc18, hits give low values 0.0765 | locus YLR371W, strain rom2, hits give low values 0.066 | locus YLR384C, strain iki3, hits give low values 0.0582 | locus YLR418C, strain cdc73, hits give low values 0.0923 | locus YML016C, strain PPZ1, hits give low values 0.0462 | locus YML032C, strain rad52, hits give low values 0.0754 | locus YML120C, strain ndi1, hits give low values 0.0565 | locus YML124C, strain tub3, hits give low values 0.0612 | locus YMR058W, strain fet3, hits give low values 0.0641 | locus YMR078C, strain ctf18, hits give low values 0.0785 | locus YMR125W, strain sto1, hits give low values 0.244 | locus YMR129W, hits give low values 0.0599 | locus YMR205C, strain PFK2, hits give low values 0.12 | locus YMR223W, strain ubp8, hits give low values 0.0681 | locus YMR231W, strain pep5, hits give low values 0.0661 | locus YMR263W, strain SAP30, hits give low values 0.0554 | locus YMR307W, strain GAS1, hits give low values 0.132 | locus YNL067W, strain RPL9B, hits give low values 0.049 | locus YNL071W, strain lat1, hits give low values 0.0622 | locus YNL183C, strain NPR1, hits give low values 0.0694 | locus YNL209W, strain ssb2, hits give low values 0.0567 | locus YNL233W, strain BNI4, hits give low values 0.0547 | locus YNL248C, strain rpa49, hits give low values 0.194 | locus YNL250W, strain rad50, hits give low values 0.0731 | locus YNL271C, strain bni1, hits give low values 0.0769 | locus YNL298W, strain CLA4, hits give low values 0.076 | locus YNL307C, strain MCK1, hits give low values 0.0703 | locus YNL322C, strain KRE1 (second series), hits give low values 0.0667 | locus YNL322C, strain KRE1, hits give low values 0.0462 | locus YNR049C, strain mso1, hits give low values 0.0954 | locus YNR052C, strain pop2, hits give low values 0.065 | locus YOL006C, strain TOP1, hits give low values 0.117 | locus YOL147C, strain pex11, hits give low values 0.0602 | locus YOR001W, strain rrp6, hits give low values 0.0711 | locus YOR061W, strain CKA2, hits give low values 0.0478 | locus YOR069W, strain VPS5, hits give low values 0.0472 | locus YOR070C, strain gyp1, hits give low values 0.0596 | locus YOR080W, strain dia2, hits give low values 0.0638 | locus YOR083W, strain WHI5, hits give low values 0.0897 | locus YOR106W, strain vam3, hits give low values 0.0664 | locus YOR136W, strain idh2, hits give low values 0.0784 | locus YOR144C, strain elg1, hits give low values 0.0595 | locus YOR184W, strain ser1, hits give low values 0.0724 | locus YOR231W, strain MKK1, hits give low values 0.115 | locus YOR265W, strain rbl2, hits give low values 0.0564 | locus YOR270C, strain vph1, hits give low values 0.131 | locus YOR290C, strain snf2, hits give low values 0.0717 | locus YOR316C, strain cot1, hits give low values 0.0637 | locus YPL051W, strain arl3, hits give low values 0.062 | locus YPL055C, strain LGE1, hits give low values 0.0714 | locus YPL078C, strain atp4, hits give low values 0.0623 | locus YPL106C, strain sse1, hits give low values 0.096 | locus YPL240C, strain hsp82, hits give low values 0.083 | locus YPL256C, strain CLN2, hits give low values 0.129 | locus YPR119W, strain clb2, hits give low values 0.0694 | locus YPR141C, strain kar3, hits give low values 0.0792 | locus YPR163C, strain tif3, hits give low values 0.0744 | locus YPR167C, strain met16, hits give low values 0.0645 | strain wtn01, hits give low values 0.0639
